PubChem BioAssay (NCATS)
Results filed as inconclusive are left out. A number with no mark means an inactive call. The call rests on the fitted dose curve; in most records, active means well fitted inhibition curve with a large enough effect; inconclusive means small, poorly fitted or top-dose-only effect; inactive means flat fitted curve, though single readings scatter.

Molecular target: Aldehyde dehydrogenase, mitochondrial (Homo sapiens) (UniProt P05091)
Test: qHTS for Inhibitors of the Aldehyde Dehydrogenase Family (ALDH2) Primary screen (AID 2061308);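 further: plate controls were vehicle for no effect and reference inhibitor for full effect; nearly all actives have a fitted effect of over 55% in size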
Details: ALDH2 enzyme inhibition qHTS, 1536-well; series mostly up to 56 µM; activity change, negative = inhibition: at the top concentration

SMILES	activity change, negative = inhibition
Cc1cnn(-c2ccccc2)c1NC(=O)COCc1ccccc1	9.16%
CC(C)CN(C[C@@H](O)[C@H](Cc1ccccc1)NC(=O)O[C@@H]1CO[C@H]2OCC[C@H]21)S(=O)(=O)c1ccc(N)cc1	3.84%
COc1cc(O)cc(C)c1C(=O)OC1C(CO)OC(OC2C(O)C(O)C(O)C(O)C2O)C(O)C1O (stereo not drawn)	2.02% [at 28 µM]
CC1CCC2C(C(=O)O)=CC3CC(C)(C)CC132 (stereo not drawn)	-10.3%
C=C[C@H]1[C@H](O[C@@H]2O[C@H](CO[C@@H]3OC[C@](O)(CO)[C@H]3O)[C@@H](O)[C@H](O)[C@H]2O)OC=C2C(=O)OCC[C@H]21	-0.403% [at 28 µM]
C/C=C(\C)C(=O)OC1C=C(C)CC(OC(=O)c2ccc(O)cc2)C2C1(C)CCC2(O)C(C)C (stereo not drawn)	-0.014% [at 28 µM]
O=C(CCC1CCN(Cc2ccccc2)CC1)c1ccc2c(c1)NCCCC2	21.4%
Nc1nc(Nc2ccc3c(c2)CCC(N2CCCC2)CC3)nn1-c1cc2c(nn1)-c1ccccc1CCC2 (stereo not drawn)	17.7%
CCC1OC(=O)C(C)CC(C)C(=O)/C(C)=C/C(C)C(=O)/C=C/C1(C)O (stereo not drawn)	3.04%
CO[C@@]12CC3[C@@H]([C@@H](O)[C@@H](OC(C)=O)C4[C@](C)(COC(C)=O)CCC[C@]34C)[C@@H](C)C1=CC(=O)O2 (stereo partly drawn)	20% [at 28 µM]
Cn1c(=O)c(F)c(Nc2ccc(I)cc2F)c2c(=O)n(CC(O)CO)cnc21 (stereo not drawn)	-4.06%
CC(C)c1ccc2c(c1)[C@H](O)CC1[C@@](C)(C(=O)O)CCC[C@]21C (stereo partly drawn)	-13.7%
CC(C)[C@@H](C(=O)O)N1Cc2c(cc(O)c3c2O[C@]2(C3)[C@H](C)CCC3C(C)(C)[C@H](O)[C@H](O)C[C@@]32C)C1=O (stereo partly drawn)	14.1% [at 28 µM]
